Results as given in PubChem BioAssay (EPA / NIEHS).
Active and inactive are the calls of the source. Rule for the calls: active = hit-call score of the fitted dose curve at least 0.9, where 1 is the maximum; inactive = score below 0.9.

Tests used:
[1] = ATG_PBREM_CIS: Attagene CIS-FACTORIAL HepG2 Assay for human Phenobarbital-responsive Enhancer Module (PBREM) (AID 2282955); conditions: HepG2 PBREM cis-reporter, Attagene multiplexed transcription; actives raise or lower the signal
How it was run: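 Fluorescence of labelled reporter cDNA fragments, resolved by capillary electrophoresis, gives mRNA induction in transfected HepG2 cells treated for 24 h; DMSO serves as negative control and baseline.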

[2] = target: Paired box protein Pax-6 (Homo sapiens) (UniProt P26367); test: ATG_Pax6_CIS: Attagene CIS-FACTORIAL HepG2 Assay for human Paired Box 6 (PAX6) (AID 2282956); conditions: HepG2 CIS-FACTORIAL PAX6 reporter transcription, RNA readout; actives raise or lower the signal
Paired box protein Pax-6 (Homo sapiens), sequence (P26367 whole entry, looked up): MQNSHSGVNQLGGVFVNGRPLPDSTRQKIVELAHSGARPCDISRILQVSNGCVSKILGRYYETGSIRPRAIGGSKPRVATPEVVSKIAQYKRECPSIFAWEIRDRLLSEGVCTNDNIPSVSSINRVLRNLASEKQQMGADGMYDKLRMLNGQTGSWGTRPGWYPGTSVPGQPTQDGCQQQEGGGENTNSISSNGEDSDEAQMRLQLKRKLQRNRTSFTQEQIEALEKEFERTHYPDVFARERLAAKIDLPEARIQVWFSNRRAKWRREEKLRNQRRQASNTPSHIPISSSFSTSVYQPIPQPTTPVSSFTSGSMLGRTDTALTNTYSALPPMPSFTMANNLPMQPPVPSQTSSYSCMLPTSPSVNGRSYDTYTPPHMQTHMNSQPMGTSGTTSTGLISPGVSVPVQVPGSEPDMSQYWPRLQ
How it was run: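 Transient MRTU transfection of HepG2 → compound exposure 24 h → TriZol RNA, oligo(dT) RT → PCR, 6-FAM primer extension, HpaI cut → capillary electrophoresis; activity fitted both directions against DMSO.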

[3] = ATG_PXRE_CIS: Attagene CIS-FACTORIAL HepG2 Assay for human Pregnane X Receptor Element (PXRE) (AID 2282957); conditions: HepG2 Attagene CIS-FACTORIAL PXRE reporter, mRNA; actives raise or lower the signal
How it was run: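 Cells: HepG2, transiently transfected reporter units under cis promoter control. Exposure: 24 h. Detection: reporter mRNA via RT-PCR/CE fluorescence; bidirectional fitting, DMSO-referenced.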

[4] = ATG_PPRE_CIS: Attagene CIS-FACTORIAL HepG2 Assay for human Peroxisome Proliferator-activated Response Element (PPRE) (AID 2282958); conditions: HepG2 PPRE cis-element reporter, Attagene transcription factor profiling; actives raise or lower the signal
How it was run: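 Cells are first transfected transiently with the multiplexed reporter library, then dosed for 24 h. Total RNA is reverse-transcribed, amplified, fluorescently end-labeled and HpaI-cut before capillary electrophoresis; activity is fitted bidirectionally against DMSO controls.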

[5] = ATG_RORE_CIS: Attagene CIS-FACTORIAL HepG2 Assay for human RAR-related Orphan Receptor Element (RORE) (AID 2282959); conditions: HepG2 Attagene cis-factorial RORE reporter, mRNA; actives raise or lower the signal
How it was run: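 Cells were HepG2 carrying transfected cis-regulated reporter constructs, dosed for 24 hours. Total RNA was reverse-transcribed and reporter cDNA amplified, fluorescently labeled and sized by capillary electrophoresis. Activity was fitted bidirectionally relative to DMSO.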

[6] = ATG_Sox_CIS: Attagene CIS-FACTORIAL HepG2 Assay for human SRY-box transcription factor (SOX) (AID 2282960); conditions: HepG2 Attagene cis-factorial SOX reporter, mRNA; actives raise or lower the signal
How it was run: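 Transient MRTU transfection of HepG2; 24 h compound incubation; TriZol RNA, oligo(dT) RT, PCR, 6-FAM primer extension, HpaI cut, CE. Bidirectional fit, DMSO = baseline.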

[7] = target: Transcription factor Sp1 (Homo sapiens) (UniProt P08047); test: ATG_Sp1_CIS: Attagene CIS-FACTORIAL HepG2 Assay for human Specificity Protein 1 (Sp1) (AID 2282961); conditions: HepG2 Sp1 cis-reporter transcription, actives raise or lower the signal
Transcription factor Sp1 (Homo sapiens), sequence (P08047 whole entry, looked up): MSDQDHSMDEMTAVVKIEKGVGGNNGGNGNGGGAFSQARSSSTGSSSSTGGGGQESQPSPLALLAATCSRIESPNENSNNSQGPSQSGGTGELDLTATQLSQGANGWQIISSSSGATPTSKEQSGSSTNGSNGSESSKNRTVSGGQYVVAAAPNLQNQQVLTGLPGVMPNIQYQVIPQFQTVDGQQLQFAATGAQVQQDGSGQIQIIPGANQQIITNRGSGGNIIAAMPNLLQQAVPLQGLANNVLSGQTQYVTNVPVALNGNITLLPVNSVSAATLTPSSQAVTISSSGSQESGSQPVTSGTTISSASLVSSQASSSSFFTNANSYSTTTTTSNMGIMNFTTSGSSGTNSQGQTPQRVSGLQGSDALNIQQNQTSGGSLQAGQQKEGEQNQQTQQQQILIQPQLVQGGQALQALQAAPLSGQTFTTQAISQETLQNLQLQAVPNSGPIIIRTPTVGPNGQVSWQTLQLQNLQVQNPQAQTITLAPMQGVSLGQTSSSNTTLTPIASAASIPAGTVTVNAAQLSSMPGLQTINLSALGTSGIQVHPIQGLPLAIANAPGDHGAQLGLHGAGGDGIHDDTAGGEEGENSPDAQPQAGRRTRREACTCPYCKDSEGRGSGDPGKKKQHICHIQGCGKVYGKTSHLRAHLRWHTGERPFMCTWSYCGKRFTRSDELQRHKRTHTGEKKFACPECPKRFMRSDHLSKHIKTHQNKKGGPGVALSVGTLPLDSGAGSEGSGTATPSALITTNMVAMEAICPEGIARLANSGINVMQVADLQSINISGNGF
How it was run: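 Endogenous Sp1 activity was gauged in human liver HepG2 cells bearing transfected reporter units under a cis-regulating promoter. After 24 h dosing, reporter mRNA was quantified by RT-PCR with capillary electrophoresis, and activity fitted bidirectionally versus DMSO.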

[8] = ATG_SREBP_CIS: Attagene CIS-FACTORIAL HepG2 Assay for human Sterol Regulatory Element Binding (SREBP) (AID 2282962); conditions: HepG2 Attagene cis-factorial SREBP reporter, mRNA; actives raise or lower the signal
How it was run: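 Transfected HepG2 (cis-regulated reporter library, endogenous TFs) → compound 24 h → total RNA → oligo(dT) RT → reporter-specific PCR → FAM primer extension, HpaI cut → CE fluorescence. Fit bidirectional vs DMSO.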

[9] = ATG_TA_CIS: Attagene CIS-FACTORIAL HepG2 Assay for human TA Basal Promoter (AID 2282964); conditions: HepG2 Attagene CIS-factorial TA basal promoter reporter; actives raise or lower the signal
How it was run: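 Fluorescence from labelled RT-PCR reporter fragments, separated by capillary electrophoresis, gives the signal. Cells: HepG2 transiently carrying multiple reporter units, 24 h chemical dosing. Gain or loss relative to DMSO.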

[10] = target: Signal transducer and activator of transcription 3 (Homo sapiens) (UniProt P40763); test: ATG_STAT3_CIS: Attagene CIS-FACTORIAL HepG2 Assay for human Signal Transducer and Activator of Transcription 3 (STAT3) (AID 2282963); conditions: HepG2, Attagene cis-factorial STAT3 reporter transcription; actives raise or lower the signal
Signal transducer and activator of transcription 3 (Homo sapiens), sequence (P40763 whole entry, looked up): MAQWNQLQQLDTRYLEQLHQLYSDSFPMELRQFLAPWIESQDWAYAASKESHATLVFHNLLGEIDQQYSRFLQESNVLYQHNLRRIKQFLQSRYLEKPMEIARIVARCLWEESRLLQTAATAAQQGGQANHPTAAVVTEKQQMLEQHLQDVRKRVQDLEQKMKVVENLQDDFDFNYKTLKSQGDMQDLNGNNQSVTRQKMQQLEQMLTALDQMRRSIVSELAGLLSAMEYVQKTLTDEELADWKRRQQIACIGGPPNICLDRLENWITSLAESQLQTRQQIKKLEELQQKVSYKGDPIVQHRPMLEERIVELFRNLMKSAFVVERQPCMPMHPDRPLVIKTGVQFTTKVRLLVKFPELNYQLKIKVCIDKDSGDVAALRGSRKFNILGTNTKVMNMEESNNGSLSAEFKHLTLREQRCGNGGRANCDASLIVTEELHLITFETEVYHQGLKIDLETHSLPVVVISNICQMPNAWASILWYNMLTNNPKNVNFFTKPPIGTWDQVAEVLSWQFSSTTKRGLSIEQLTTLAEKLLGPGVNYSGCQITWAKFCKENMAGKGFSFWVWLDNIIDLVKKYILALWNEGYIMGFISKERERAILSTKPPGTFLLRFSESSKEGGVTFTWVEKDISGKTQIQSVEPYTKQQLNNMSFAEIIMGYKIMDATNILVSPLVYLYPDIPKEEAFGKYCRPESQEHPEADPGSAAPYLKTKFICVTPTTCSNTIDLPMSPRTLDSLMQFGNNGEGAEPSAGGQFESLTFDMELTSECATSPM
How it was run: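 Transcript-level reporter assay. HepG2 transient MRTU transfection, 24 h exposure, fluorescence detection after RT-PCR and CE; DMSO baseline.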

Measured: AC50

OCC(F)(F)C(F)(F)C(F)(F)CO
not listed: [10]
inactive: all other assays above

CC(=O)C=O
not listed: [7]
inactive: all other assays above

Oc1ccc(C2(c3ccc(O)c(C4CCCCC4)c3)CCCCC2)cc1C1CCCCC1
inactive: [4] | [5] | [7] | [9]
active: [1] 8.53 µM | [2] 14.4 µM | [3] 0.175 µM | [6] 7.42 µM | [8] 27 µM | [10] 62.4 µM

C[Si](C)O[Si](C)C
not listed: [10]
inactive: all other assays above

CCC/C=C/CO
not listed: [10]
inactive: all other assays above

CCCCCCCCCc1ccc(OCCO)cc1
active: [2] 24.3 µM | [3] 0.64 µM | [8] 3.56 µM | [10] 19.5 µM
not listed: [7]
inactive: all other assays above

CC(C)CCCC(C)CCO (stereo not drawn)
inactive: all assays above

CCCC(=O)OCC(COC(=O)CCC)OC(=O)CCC
active: [3] 0.0935 µM
not listed: [10]
inactive: all other assays above

CCc1ccc(C)nc1
not listed: [7]
inactive: all other assays above

O=S(=O)(O)CCC(F)(F)C(F)(F)C(F)(F)C(F)(F)C(F)(F)C(F)(F)C(F)(F)C(F)(F)F
inactive: all assays above

O=C1c2ccccc2C(=O)c2c(Cl)cccc21
active: [3] 0.997 µM
not listed: [10]
inactive: all other assays above

OCC(O)CC(F)(F)C(F)(F)C(F)(F)C(F)(F)C(F)(F)C(F)(F)C(F)(F)C(F)(F)F (stereo not drawn)
not listed: [7]
inactive: all other assays above

CCC(C)CO (stereo not drawn)
inactive: all assays above

CCC(=O)OC(C)c1ccccc1 (stereo not drawn)
active: [3] 26.5 µM
inactive: all other assays above

OCC(F)(F)C(F)(F)C(F)(F)C(F)(F)C(F)(F)C(F)(F)CO
active: [3] 70.6 µM
not listed: [7]
inactive: all other assays above

CO[Si](C)(CCC(F)(F)C(F)(F)C(F)(F)C(F)(F)C(F)(F)C(F)(F)F)OC
not listed: [7]
inactive: all other assays above

CC(C)(C)c1cc(Cc2cc(C(C)(C)C)c(O)c(C(C)(C)C)c2)cc(C(C)(C)C)c1O
active: [3] 0.513 µM
not listed: [7]
inactive: all other assays above

O=C1c2c(O)ccc(Nc3ccc(CCO)cc3)c2C(=O)c2c([N+](=O)[O-])ccc(O)c21
active: [1] 38.6 µM | [3] 6.06 µM | [4] 24.1 µM | [5] 4.01 µM
not listed: [7]
inactive: all other assays above

NS(=O)(=O)C(F)(F)C(F)(F)C(F)(F)C(F)(F)C(F)(F)C(F)(F)F
active: [3] 41 µM | [4] 50.2 µM
not listed: [10]
inactive: all other assays above

CCOC(C=C(C)CCC=C(C)C)OCC
active: [3] 31.2 µM | [5] 38.3 µM
not listed: [10]
inactive: all other assays above

C=CC(=O)OCC(F)(F)C(F)(F)C(F)(F)COC(=O)C=C
active: [2] 50 µM | [6] 29.1 µM
not listed: [7]
inactive: all other assays above

CCN=C1C=CC(=C(c2ccc(N(CC)CC)cc2)c2ccc(N(CC)CC)cc2)c2ccccc21
inactive: [4] | [8] | [10]
active: [1] 0.0478 µM | [2] 1.78 µM | [3] 1.23 µM | [5] 0.068 µM | [6] 0.0762 µM | [9] 1.23 µM

NC(=O)C(F)(F)C(F)(F)C(F)(F)C(F)F
not listed: [7]
inactive: all other assays above

O=C(Cl)C(F)(F)C(F)(F)C(F)(F)C(F)(F)C(F)(F)C(F)(F)C(F)(F)F
active: [4] 69.5 µM
not listed: [10]
inactive: all other assays above

CCOC(=O)CCC(C)=O
not listed: [10]
inactive: all other assays above

CC1CCCCC1
not listed: [7]
inactive: all other assays above

CCOC(=O)CC(=O)C(F)(F)C(F)(F)F
active: [3] 75.8 µM
not listed: [7]
inactive: all other assays above

FC(F)(F)C(F)(F)C(F)(F)CC1CO1 (stereo not drawn)
not listed: [10]
inactive: all other assays above

CC(C)CC=C(C=O)c1ccccc1
active: [3] 0.956 µM
not listed: [10]
inactive: all other assays above

N#CCCOCCC#N
not listed: [6] | [10]
inactive: all other assays above

Oc1ccc2c(c1)CCC2
not listed: [6]
inactive: all other assays above

O=C(Cl)c1ccc(Cl)cc1Cl
active: [3] 27.3 µM
not listed: [6] | [7]
inactive: all other assays above

FC(F)(F)C(F)(F)C(F)(F)C(F)(F)C(F)(F)C(F)(F)CC[Si](Cl)(Cl)Cl
not listed: [6]
inactive: all other assays above

FC(F)(F)C(F)(F)C(F)(F)C(F)(F)C(F)(F)C(F)(F)C(F)(F)CCI
not listed: [6] | [10]
inactive: all other assays above

OCCCC(F)(F)C(F)(F)C(F)(F)C(F)(F)C(F)(F)C(F)(F)C(F)(F)C(F)(F)F
active: [2] 29.9 µM | [4] 20.9 µM
not listed: [6] | [10]
inactive: all other assays above

CCN(CCO)S(=O)(=O)C(F)(F)C(F)(F)C(F)(F)C(F)(F)C(F)(F)C(F)(F)C(F)(F)C(F)(F)F
active: [3] 9.56 µM
not listed: [7] | [10]
inactive: all other assays above

NC(O)(C(F)(F)F)C(F)(F)F
not listed: [6] | [10]
inactive: all other assays above

CCCCCCCC/C=C\CCCCCCCC(=O)N(C)CC(=O)O
active: [3] 16 µM | [4] 3.73 µM | [8] 11.1 µM
not listed: [6] | [10]
inactive: all other assays above

O=S(=O)(Cl)C(F)(F)C(F)(F)C(F)(F)C(F)(F)C(F)(F)C(F)(F)C(F)(F)C(F)(F)F
active: [3] 28.3 µM | [4] 36.6 µM
not listed: [6] | [10]
inactive: all other assays above

CCN=c1cc2oc3cc(NCC)c(C)cc3c(-c3ccccc3C(=O)OCC)c-2cc1C
active: [2] 8.69 µM | [4] 17 µM | [7] 9.7 µM | [8] 15.5 µM | [9] 11.1 µM
inactive: [1] | [3] | [5]

CCn1c2ccccc2c2ccccc21
inactive: [1] | [2] | [4] | [5] | [9]
active: [3] 26.2 µM | [8] 153 µM

CCc1cccc(C)c1N(C(=O)C(=O)O)C(C)COC (stereo not drawn)
not listed: [7] | [10]
inactive: all other assays above

CCCCCCCCCCCCCC[P+](CCCC)(CCCC)CCCC
active: [2] 0.81 µM | [7] 0.969 µM | [8] 1.24 µM
not listed: [6]
inactive: all other assays above

NCC(F)(F)C(F)(F)C(F)(F)C(F)(F)C(F)(F)C(F)(F)F
not listed: [6]
inactive: all other assays above

O=S(=O)(O)CCC(F)(F)C(F)(F)C(F)(F)C(F)(F)F
not listed: [6]
inactive: all other assays above

O=C(O)C(F)(F)C(F)(F)C(F)(F)OC(F)(F)F
not listed: [6]
inactive: all other assays above

CC(=O)c1ccccc1N
not listed: [5]
inactive: all other assays above

CNS(=O)(=O)C(F)(F)C(F)(F)C(F)(F)C(F)(F)C(F)(F)C(F)(F)C(F)(F)C(F)(F)F
active: [3] 10.4 µM
not listed: [6]
inactive: all other assays above

CCOC(=O)C1CC(=O)C(=C(O)C2CC2)C(=O)C1 (stereo not drawn)
active: [3] 77.3 µM
not listed: [6]
inactive: all other assays above

CCC(Cc1c(I)cc(I)c(N)c1I)C(=O)O (stereo not drawn)
active: [3] 151 µM | [4] 39.7 µM | [7] 88.5 µM | [8] 24.1 µM
not listed: [6]
inactive: all other assays above
